NS1 function inh: inhibitors of influenza NS1 protein function; Potency, µM (highest dose often 46.1 µM); 0.4% of 270,000 active; AID 2326; calls by dose curve; further: actives are rising curves; nearly all actives have a fitted effect of over 50% in size
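Read-out: OD600 growth recovery of NS1-expressing budding yeast. Cells grown overnight at 30C in -URA glucose medium, washed, resuspended and diluted 1:100 in 2% galactose assay medium, pH 6.0. Same strain lacking NS1 served as positive control.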
Pf growth 96h: P. falciparum growth inhibition at 96 hour, primary screen for plastid delayed-death inhibitors; P. falciparum luciferase reporter growth, 96 h; Potency, µM (doses to about 28.7 µM), hits mostly inhibitors; 6.9% of 320,000 active
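96 h incubation, 37 C, 5% CO2, of luciferase-reporter P. falciparum-infected RBCs (2% hematocrit, 0.05% parasitemia final) with test compounds; endpoint luminescence.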
Pf growth 48h: inhibits P. falciparum growth in the first generation, 48 h; 5.9% of 310,000 active; AID 504832; Potency, µM (highest dose often 28.7 µM), most hits filed as inhibitors; P. falciparum luciferase growth in erythrocytes, 48 h
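In quantitative HTS format, infected erythrocytes bearing luciferase-reporter parasites were treated for a single generation at 37 C. Luminescence after adding detection reagent served as the growth measure.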
Shiga inhibitor: inhibitors of Shiga toxin in Vero cells. Vero cells, Shiga toxin protein synthesis inhibition reporter. inhibition, % at 38.7 µM. 9.2% of 290,000 active; in the data active means inhibition mostly above about 28%, no sharp cut-off; inactive means mostly below about 43%
CHX counter: counter-screen for Shiga toxin inhibitors: cycloheximide protein synthesis inhibition. cell reporter, cycloheximide protein synthesis inhibition counterscreen. max response, %. 12% of 300,000 active. AID 2314; in the data active means max response mostly above about 13%, no sharp cut-off; inactive means mostly below about 14%; further: read at 38.3 µM for the half of the compounds with a filed dose
Large screens that a line does not name were inactive. Compounds with a hit are over-represented: about 21% of the library has one in this group of screens. Unless noted, the call rests on the fitted dose curve; in most records, active means well fitted inhibition curve with a large enough effect; inconclusive means small, poorly fitted or top-dose-only effect, or another doubt; inactive means no such curve, though single readings can be large or run the other way.

N#CCn1nnc(-c2ccc3c(c2)OCO3)n1	Pf growth 96h inconclusive, CHX counter 34.2
COc1ccc(CN(C)C(=O)c2cnc(C)cn2)c(OC)c1OC	none
C/C(=N\Nc1ccccc1Cl)c1ccc(-n2ccnc2)cc1	Pf growth 96h inconclusive, Pf growth 48h inconclusive, Shiga inhibitor 100, CHX counter 31
Cc1c(C)c2ccc(OCc3ccc(C(=O)O)o3)c(C)c2oc1=O	Shiga inhibitor 58, CHX counter 32 (no result: Pf growth 96h)
COc1ccc(CNC(=O)C(C)n2nc(C)c3c(C)n(-c4ccc(C)cc4)nc3c2=O)cc1 (stereo unspecified)	Pf growth 48h 13µM
CC1CCN(c2nc3nonc3nc2Nc2ccc(F)cc2)CC1	Pf growth 48h inconclusive
CC(C)c1ccc(NC2CCCN(C(=O)c3cc(C(C)C)nc(N)n3)C2)cc1 (stereo unspecified)	Pf growth 96h 15µM
Cc1ccc(-c2nn(-c3cc(Cl)ccc3[N+](=O)[O-])c(=O)c3ccccc23)cc1	Pf growth 96h 12µM, Pf growth 48h inconclusive
Cc1ccc(C)c(NC(=O)CCc2nnc3ccc(NCc4ccco4)nn23)c1	Pf growth 96h inconclusive
Cc1cc(C(=O)CN2C(=O)NC3(CCCc4sccc43)C2=O)c(C)n1-c1ccccc1 (stereo unspecified)	Pf growth 96h inconclusive, Pf growth 48h inconclusive, Shiga inhibitor 29, CHX counter 39
Cc1ccnc(NC(=O)CCCOc2cc(=O)n(C)c3ccccc23)c1	CHX counter 16
CC(C)(C)c1ccc(C(=O)Oc2ccc3c(c2)OCC3=O)cc1	Shiga inhibitor 86, CHX counter 54 (no result: Pf growth 96h)
CCOc1ccc(N2Nc3n[nH]c(N)c3N2)cc1	Shiga inhibitor 50, CHX counter 25
Cc1nn2c(c1-c1ccccc1)NC1=C(C(=O)CCC1)C2c1cccnc1 (stereo unspecified)	none (no result: Pf growth 96h, Pf growth 48h, Shiga inhibitor, CHX counter)
C/C(=N\NC(=O)c1nc2ccccn2c1C)c1ccc2c(c1)OCO2	CHX counter 19
c1ccc(Oc2ccc(-c3ccn[nH]3)cc2)cc1	Shiga inhibitor 69.0, CHX counter 36.6
CCOC(=O)C1CCN(CC(=O)Nc2cc(S(=O)(=O)N3CCOCC3)ccc2C)CC1	Pf growth 96h inconclusive (no result: NS1 function inh)
CN(C)C1=NC[C@H](Cc2ccccc2)N1CCCCc1ccccc1	Pf growth 96h inconclusive, Pf growth 48h 13µM (no result: NS1 function inh, Shiga inhibitor, CHX counter)
COc1ccc2nc(N3CCOCC3)cc(C)c2c1	Shiga inhibitor 61, CHX counter 33 (no result: Pf growth 48h)
C#CCOCCOCCOCCNc1nc(N2CCOCC2)nc(N2CCN(C(=O)CCCCCCCCCCNC(=O)[C@H](CO)n3cc(CCCSC)nn3)CC2)n1	Pf growth 96h 0.52µM, Pf growth 48h 0.52µM (no result: NS1 function inh, Shiga inhibitor, CHX counter)
Cc1nn(-c2ccccc2)c(C)c1/C=N/O	CHX counter 13.7
Cc1cccc(NC(=O)c2ccccc2OCC(=O)c2ccccc2)c1	none
CCOC(=O)c1ccc(COC(=O)CNC(=O)CNC(=O)Cc2ccccc2)cc1	none
COc1cccc2c1c(NC(=O)c1cc(C)on1)nn2C	none
O=C(Cc1ccc(Cl)cc1)Nc1ccc(N2CCN(C(=O)c3ccco3)CC2)cc1	Pf growth 48h inconclusive (no result: Pf growth 96h)
CC(C)(C)c1cc(NC(=O)c2ccc(OC3CCCC3)cc2)no1	Pf growth 96h 12µM, Pf growth 48h 12µM
CC(=O)Nc1ccc(NC(=O)c2nc(S(=O)(=O)Cc3cccc(C)c3)ncc2Cl)cc1	Pf growth 96h inconclusive, Shiga inhibitor 99.1, CHX counter 45.7
COCC(C)n1c(SCC(=O)NC(=O)Cc2ccccc2)nc2ccccc2c1=O (stereo unspecified)	none (no result: NS1 function inh, Shiga inhibitor, CHX counter)
CC(C)(CO)[C@@H](O)C(=O)NCCC(=O)NCCSSCCNC(=O)CCNC(=O)[C@H](O)C(C)(C)CO	none (no result: NS1 function inh, Shiga inhibitor, CHX counter)
CCOC(=O)c1ccc(NC(=O)NC2CC3CCC(C2)N3)cc1 (stereo unspecified)	none
O=C(O)CCNC(=S)Nc1cccc(F)c1	NS1 function inh inconclusive
Fc1ccccc1-n1cc(-c2ccccc2)[nH]c1=S	CHX counter 29 (no result: NS1 function inh)
Cc1ccc2c(c1)c1c3n2CCN(C(=O)CN2CCN(C)CC2)C3CCC1 (stereo unspecified)	Pf growth 48h inconclusive (no result: Pf growth 96h)
NS(=O)(=O)c1cccc(NC(=O)CN2CCN(Cc3ccc4c(c3)OCO4)CC2)c1	none
CCOc1cc2c(cc1OCC)C(c1ccccc1)N(c1ccccc1)C(=O)C2 (stereo unspecified)	Pf growth 96h 4.15µM, Pf growth 48h inconclusive
CCOC(=O)C(NC(=O)c1ccc(Cl)cc1Cl)(Nc1ccc(C)cc1)C(F)(F)F (stereo unspecified)	Pf growth 48h inconclusive
